# Laboratory results from ChEMBL document CHEMBL1157539, “Thousands of chemical starting points for antimalarial lead identification” (Nature, 2010).
# Key:
# Assay type in all cases: functional
# Plasmodium falciparum [1] = experiment: GSK_TCMDC: Inhibition of Plasmodium falciparum 3D7 in whole red blood cells, using parasite LDH activity as an index of growth. Test compounds present at 2uM
# Plasmodium falciparum [2] = experiment: GSK_TCMDC: Inhibition of Plasmodium falciparum Dd2 in whole red blood cells, using parasite LDH activity as an index of growth. Test compounds present at 2uM
# HepG2 = experiment: GSK_TCMDC: Percent inhibition of human HepG2 cell line. Test compounds present at 10uM.
SMILES,Inhibition (Plasmodium falciparum [1]),Inhibition (Plasmodium falciparum [2]),Inhibition (HepG2)
COc1ccc(CN2CCC(NCc3cccc(C(F)(F)F)c3)CC2)cc1.O=C(O)C(F)(F)F,99%,8%,6%
C=CCn1c(=N)c(C(=O)NC2CCCCC2)cc2c(=O)n3cccc(C)c3nc21,92%,58%,0%
CCCOc1ccc(-c2nonc2NC(=O)c2cccc(OC)c2)cc1OCCC,94%,100%,18%
Cc1ncc(CN2CCC(C(=O)Nc3ccc(-c4nc5ccccc5o4)cc3)CC2)s1,82%,92%,0%
Cc1cccc2nc(C3CCN(CC4CCN(C(=O)/C=C/c5ccc(Cl)c(Cl)c5)CC4)CC3)[nH]c12,100%,79%,46%
CN(CCN)Cc1cccc(-c2cccc(-c3nc4cc(F)ccc4[nH]3)c2)c1.O=C(O)C(F)(F)F,95%,19%,20%
COc1cccc(NC(=O)NC2CCN(CCCCCNC(=O)/C=C/c3ccc(Cl)c(Cl)c3)CC2)c1,100%,8%,14%
CCOC(=O)c1ccc(-c2c(C(F)(F)F)noc2-c2cc(CC)c(OC)cc2O)o1,100%,95%,0%
CCC(C)(C)NC(=O)C(c1cccc(OC)c1)N(C(=O)CNC(=O)c1cccs1)c1ccc2c(c1)OCCO2 (stereo not drawn),100%,76%,0%
CCN(CC)CCOC(=O)c1ccc(NC(=O)c2cn(-c3ccccc3)nc2-c2cccs2)cc1.Cl,100%,59%,25%
N#Cc1ccc(N[C@@H](CC2CCCCC2)C(=O)Nc2ccc(-c3ccccc3)cc2)c2ccccc12.O=C(O)C(F)(F)F,100%,99%,34%
CCOC(=O)C1=C(C)NC2=C(C(=O)CC(C)(C)C2)C1c1ccc(Br)cc1 (stereo not drawn),90%,66%,0%
CN(C)CCCOc1ccc(CNCc2cccc(Oc3ccc(Cl)cc3)c2)cc1.O=C(O)C(F)(F)F,100%,30%,52%
COc1ccc(-n2ncc(C(=O)N3CCC4(C3)C(=O)N(c3ccccc3)c3ccccc34)c2C)cc1 (stereo not drawn),88%,91%,45%
O=C(/C=C/c1ccc(C(F)(F)F)cc1)NCCCCCN1CCCN(C(=O)Nc2ccc(Cl)c(Cl)c2)CC1,100%,17%,89%
Cc1ccc(NS(=O)(=O)c2cccs2)cc1-c1cccc(C(=O)Nc2ccc(F)cc2)c1,99%,100%,38%
CC(=O)N1CCN(c2ccc(NC(=O)c3oc(-c4ccccc4)nc3C(F)(F)F)cn2)CC1,92%,93%,0%
COc1ccc2nccc([C@@H](O)CN3CCC(NC(=O)c4ccc(-c5ccccc5)s4)CC3)c2c1,100%,81%,10%
COc1ccc2nccc([C@@H](O)CN3CCC(NCc4ccc5c(n4)NC(=O)CS5)C(F)C3)c2c1.Cl (stereo partly drawn),89%,88%,5%
O=C(NCCCCN1CCC(c2ccc(C(F)(F)F)cc2C(F)(F)F)CC1)c1ccc(NC(=O)c2ccc(Cl)cc2)cc1,99%,59%,4%
COc1cc(Nc2nccc(N3CCC(NC(=O)C(C)c4ccc(Cl)cc4)C3)n2)cc(OC)c1OC (stereo not drawn),97%,90%,2%

SMILES,Inhibition (Plasmodium falciparum [1]),Inhibition (Plasmodium falciparum [2]),Inhibition (HepG2)
CCc1cn(C)c2c(N3CCCC3=O)cc(C(=O)N[C@@H](Cc3ccccc3)[C@H](O)CNC(C)(C)CCCC(C)C)cc12,97%,98%,15%
O=C(Nc1cccc(-c2cccc(-c3nc4cc(F)ccc4[nH]3)c2)c1)c1ccoc1,98%,35%,36%
Br.Cc1cccc(OCCCCON2C(=N)N=C(N)NC2(C)C)c1C,97%,95%,65%
COc1ccc(CC2(CO)CCN(Cc3ccc(O)c(Cl)c3)CC2)cc1,98%,14%,0%
CCc1ccccc1-c1csc(C(=O)NCC2CCN(Cc3ccc(C(C)(C)C)cc3)C2)c1.O=C(O)C(F)(F)F (stereo not drawn),90%,15%,25%
CCN(CC)CCN(Cc1ccc(-c2ccc(C(F)(F)F)cc2)cc1)C(=O)Cn1c(CCc2ccc(F)cc2)nc(=O)c2ccccc21.O=C(O)C(O)C(O)C(=O)O,97%,58%,42%
Cc1c(C)n(C2CCCCC2)c2ncnc(OC3CCN(CC(=O)N4CCCC4)CC3)c12,95%,59%,31%
O=C(/C=C/c1cccc2ccccc12)NCCCCCN1CCC(c2c[nH]c3ccccc23)CC1,92%,6%,55%
N#Cc1ccc(C(=O)Nc2cc(-c3cccc(O)c3)cc3[nH]ncc23)cc1,90%,79%,15%
CCCCNCc1ccc(-c2nc(CN(CCCn3ccnc3)C(=O)NC3CC3c3ccccc3)cs2)cc1.O=C(O)C(F)(F)F (stereo not drawn),100%,34%,21%
CCCCCCCCc1nc(C)c(Br)c(O)c1Br,96%,95%,2%
Cc1ccc2[nH]c([N-]C#N)nc2c1.[Na+],96%,0%,7%
O=[N+]([O-])c1ccc2ncnc(Nc3ccc(F)c(Cl)c3)c2c1,100%,65%,0%
CCNC(=O)Nc1cccc(-c2cccc(-c3nc4cc(C(F)(F)F)ccc4[nH]3)c2)c1,91%,32%,50%
Cc1ccc2nc(C)n(C3CCN(C(=O)Cc4ccc(F)c(F)c4)CC3)c2c1,100%,100%,4%
CC(=O)Nc1ccc(C(=O)Nc2ccc(-c3csc(-c4nc5ccccc5[nH]4)c3)cc2)cn1,93%,0%,11%
Cc1ccc(O)cc1Nc1ccnc2cc(-c3nccs3)ccc12.Cl,100%,83%,63%
N#Cc1ccc(N(CCOc2ccc3c(c2)CCC(=O)N3)Cc2ccccc2C(F)(F)F)cc1C(F)(F)F,98%,64%,19%
Clc1ccc(OCc2ccccc2)c(-c2nc(-c3nc4ncc(Br)cc4[nH]3)cs2)c1,100%,77%,0%
Cc1cc(N[C@@H](Cc2ccccc2)C(=O)NCCOc2ccccc2)nc(NCCc2ccccc2)n1.O=C(O)C(F)(F)F,100%,68%,12%
CC(C)(C)OC(=O)NCc1ccc(Nc2nnc(-c3cccc(C(=O)NCCC(c4ccccc4)c4ccccc4)c3)o2)cc1,100%,89%,0%

SMILES,Inhibition (Plasmodium falciparum [1]),Inhibition (Plasmodium falciparum [2]),Inhibition (HepG2)
CCOc1ccc(C(=O)N2CCOC(CCN3CCC(c4ccccc4)CC3)(c3ccc(Cl)c(Cl)c3)C2)cc1 (stereo not drawn),88%,71%,14%
CC(C)c1ccc(CN2CCC(CNC(=O)c3cc(-c4ccccc4F)cs3)C2)cc1.O=C(O)C(F)(F)F (stereo not drawn),100%,29%,32%
COc1cc(OC)cc(-c2nn(-c3ccc([N+](=O)[O-])cc3C#N)c(=S)n2Cc2ccco2)c1,100%,100%,11%
Cc1ccc2c(OCCN3CCC(Cc4cc5c(cc4F)OCC(=O)N5)CC3)cc(F)cc2n1.Cl,100%,71%,27%
O=[N+]([O-])c1ccc2nccnc2c1,97%,0%,0%
CCc1cn(CC(=O)N(CCOc2ccc(-c3ccc(C(F)(F)F)cc3)cc2)CCN(CC)CC)c(SCc2ccc(F)cc2)nc1=O,95%,29%,46%
NCCNc1ccc([N+](=O)[O-])cc1C(=O)Nc1cccc(Cl)c1,85%,7%,23%
COc1cc2c(cc1S(=O)(=O)c1ccc(NC(=O)c3cccc(C(F)(F)F)c3)cc1)CCN(C)CC2,92%,25%,18%
COc1ccc2nccc([C@@H](O)CN3CCC(NCc4cc5ccccc5[nH]4)CC3)c2n1.O=C(O)C(=O)O,100%,55%,17%
COc1ccc(N2CCN(CCCCNC(=O)c3ccc(NC(=O)c4cccc(Cl)c4)cc3)CC2)c(OC)c1,100%,33%,18%
O=C(O)C(F)(F)F.Oc1ccc(CN2CCC(NCc3cccc4ccccc34)CC2)cc1,97%,8%,8%
Cl.c1ccc2nc(NCCCCCCCCNc3ccc4ccccc4n3)ccc2c1,100%,37%,52%
COc1ccc2nccc([C@@H](O)CN3CCC(NC(=O)/C=C/c4cc(F)cc(NC(C)=O)c4)CC3)c2c1,97%,49%,7%
O=C(Nc1ccc(Cl)cc1)c1cc(Cl)ccc1NC(=O)C1(c2ccc(Cl)cc2)CCCC1,85%,29%,13%
Br.Cc1cc(Br)c(OCCCON2C(=N)N=C(N)NC2(C)C)c(Br)c1,95%,97%,62%
COc1ccc2ccccc2c1CON1C(=N)N=C(N)NC1(C)C.Cl,94%,5%,25%
Br.N=c1n(CCN2CCCCC2)c2ccccc2n1CC(=O)c1cccc([N+](=O)[O-])c1,94%,0%,10%
COc1ccccc1N1CCN(Cc2c(O)ccc3cc(Br)ccc23)CC1,89%,75%,8%
CC(C)Cn1c(Sc2ccc(C#N)c([N+](=O)[O-])c2)nnc1-c1ccccc1,83%,12%,17%
